Reference: PubChem BioAssay AID1159580 (chemical genetic matrix, 2015)
The campaign covered roughly 5,500 compounds. About 2,000 (36%) were called active. Not shown: some 18% with an inconclusive outcome. Rule as the data show it: active = normalized growth mostly below about 0.91 (no sharp cut-off); inconclusive = no clear call, values can overlap the other calls; inactive = mostly above about 0.92. The list shows a part of the results.

Assay: chemical genetic growth profiling, strain panel (AID 1159580);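 also: tested at 20 µM; growth read once vehicle control cultures reached saturation at 30 °C; 1 = growth at the plate median or of vehicle wells; lower values mean less growth of the strain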
Details: growth OD

Measured: normalized growth

O=C(CCc1ccc(O)cc1)c1c(O)cc(O)cc1O[C@@H]1O[C@H](CO)[C@@H](O)[C@H](O)[C@H]1O
inactive: S. cerevisiae deletion strains, locus YJR075W, strain HOC1, active compounds read low 1.05 | S. cerevisiae deletion strains, locus YKL009W, strain mrt4, active compounds read low 0.978 | S. cerevisiae deletion strains, locus YKL068W, active compounds read low 1 | S. cerevisiae deletion strains, locus YKL085W, strain MDH1 (second series), active compounds read low 0.988 | S. cerevisiae deletion strains, locus YKL085W, strain MDH1, active compounds read low 0.988 | S. cerevisiae deletion strains, locus YKL160W, strain elf1, active compounds read low 1.01 | S. cerevisiae deletion strains, locus YKR001C, strain vps1, active compounds read low 1 | S. cerevisiae deletion strains, locus YKR026C, strain gcn3, active compounds read low 1.01 | S. cerevisiae deletion strains, locus YKR091W, strain srl3, active compounds read low 1.01 | S. cerevisiae deletion strains, locus YLL001W, strain dnm1, active compounds read low 1.01 | S. cerevisiae deletion strains, locus YLL026W, active compounds read low 1.02 | S. cerevisiae deletion strains, locus YLL041C, strain sdh2, active compounds read low 1.01 | S. cerevisiae deletion strains, locus YLR027C, strain aat2, active compounds read low 1.01 | S. cerevisiae deletion strains, locus YLR039C, strain RIC1, active compounds read low 1.08 | S. cerevisiae deletion strains, locus YLR058C, strain SHM2, active compounds read low 1.01 | S. cerevisiae deletion strains, locus YLR102C, strain apc9, active compounds read low 1.01 | S. cerevisiae deletion strains, locus YLR113W, strain HOG1, active compounds read low 0.956 | S. cerevisiae deletion strains, locus YLR221C, strain rsa3, active compounds read low 1.02 | S. cerevisiae deletion strains, locus YLR258W, strain gsy2, active compounds read low 1.04 | S. cerevisiae deletion strains, locus YLR262C, strain YPT6 (second series), active compounds read low 1.02 | S. cerevisiae deletion strains, locus YLR262C, strain YPT6, active compounds read low 1.14 | S. cerevisiae deletion strains, locus YLR268W, strain sec22, active compounds read low 1 | S. cerevisiae deletion strains, locus YLR320W, strain mms22, active compounds read low 1.02 | S. cerevisiae deletion strains, locus YLR330W, strain CHS5, active compounds read low 1.01 | S. cerevisiae deletion strains, locus YLR342W, strain FKS1 (second series), active compounds read low 1.01 | S. cerevisiae deletion strains, locus YLR342W, strain FKS1, active compounds read low 1.02 | S. cerevisiae deletion strains, locus YLR357W, strain rsc2, active compounds read low 1 | S. cerevisiae deletion strains, locus YLR370C, strain arc18, active compounds read low 1.01 | S. cerevisiae deletion strains, locus YLR371W, strain rom2, active compounds read low 0.997 | S. cerevisiae deletion strains, locus YLR384C, strain iki3, active compounds read low 1.03 | S. cerevisiae deletion strains, locus YLR418C, strain cdc73, active compounds read low 1.03 | S. cerevisiae deletion strains, locus YML016C, strain PPZ1, active compounds read low 1.02 | S. cerevisiae deletion strains, locus YML032C, strain rad52, active compounds read low 0.986 | S. cerevisiae deletion strains, locus YML120C, strain ndi1, active compounds read low 1.01 | S. cerevisiae deletion strains, locus YML124C, strain tub3, active compounds read low 0.993 | S. cerevisiae deletion strains, locus YMR058W, strain fet3, active compounds read low 1.02 | S. cerevisiae deletion strains, locus YMR078C, strain ctf18, active compounds read low 0.991 | S. cerevisiae deletion strains, locus YMR125W, strain sto1, active compounds read low 1.02 | S. cerevisiae deletion strains, locus YMR129W, active compounds read low 1.01 | S. cerevisiae deletion strains, locus YMR205C, strain PFK2, active compounds read low 1.02 | S. cerevisiae deletion strains, locus YMR223W, strain ubp8, active compounds read low 0.992 | S. cerevisiae deletion strains, locus YMR231W, strain pep5, active compounds read low 1.01 | S. cerevisiae deletion strains, locus YMR263W, strain SAP30, active compounds read low 1.03 | S. cerevisiae deletion strains, locus YMR307W, strain GAS1, active compounds read low 1.23 | S. cerevisiae deletion strains, locus YNL067W, strain RPL9B, active compounds read low 1.04 | S. cerevisiae deletion strains, locus YNL071W, strain lat1, active compounds read low 1.01 | S. cerevisiae deletion strains, locus YNL153C, strain GIM3, active compounds read low 1.04 | S. cerevisiae deletion strains, locus YNL183C, strain NPR1, active compounds read low 0.937 | S. cerevisiae deletion strains, locus YNL209W, strain ssb2, active compounds read low 1.01 | S. cerevisiae deletion strains, locus YNL233W, strain BNI4, active compounds read low 1.03 | S. cerevisiae deletion strains, locus YNL248C, strain rpa49, active compounds read low 1.01 | S. cerevisiae deletion strains, locus YNL250W, strain rad50, active compounds read low 0.986 | S. cerevisiae deletion strains, locus YNL271C, strain bni1, active compounds read low 0.992 | S. cerevisiae deletion strains, locus YNL298W, strain CLA4, active compounds read low 0.998 | S. cerevisiae deletion strains, locus YNL307C, strain MCK1, active compounds read low 0.991 | S. cerevisiae deletion strains, locus YNL322C, strain KRE1 (second series), active compounds read low 1.02 | S. cerevisiae deletion strains, locus YNL322C, strain KRE1, active compounds read low 1.02 | S. cerevisiae deletion strains, locus YNR049C, strain mso1, active compounds read low 1.02 | S. cerevisiae deletion strains, locus YNR052C, strain pop2, active compounds read low 0.982 | S. cerevisiae deletion strains, locus YOL012C, strain htz1 0.98 | S. cerevisiae deletion strains, locus YOL147C, strain pex11, active compounds read low 0.996 | S. cerevisiae deletion strains, locus YOR001W, strain rrp6, active compounds read low 1.04 | S. cerevisiae deletion strains, locus YOR061W, strain CKA2, active compounds read low 1.02 | S. cerevisiae deletion strains, locus YOR069W, strain VPS5, active compounds read low 1.01 | S. cerevisiae deletion strains, locus YOR070C, strain gyp1, active compounds read low 1 | S. cerevisiae deletion strains, locus YOR080W, strain dia2, active compounds read low 1.03 | S. cerevisiae deletion strains, locus YOR083W, strain WHI5, active compounds read low 1.01 | S. cerevisiae deletion strains, locus YOR106W, strain vam3, active compounds read low 1.01 | S. cerevisiae deletion strains, locus YOR136W, strain idh2, active compounds read low 0.994 | S. cerevisiae deletion strains, locus YOR144C, strain elg1, active compounds read low 1 | S. cerevisiae deletion strains, locus YOR184W, strain ser1, active compounds read low 1.03 | S. cerevisiae deletion strains, locus YOR231W, strain MKK1, active compounds read low 0.993 | S. cerevisiae deletion strains, locus YOR265W, strain rbl2, active compounds read low 1.01 | S. cerevisiae deletion strains, locus YOR270C, strain vph1, active compounds read low 1.03 | S. cerevisiae deletion strains, locus YOR290C, strain snf2, active compounds read low 0.988 | S. cerevisiae deletion strains, locus YOR316C, strain cot1, active compounds read low 1.02 | S. cerevisiae deletion strains, locus YPL051W, strain arl3, active compounds read low 1.01 | S. cerevisiae deletion strains, locus YPL078C, strain atp4, active compounds read low 1.02 | S. cerevisiae deletion strains, locus YPL106C, strain sse1, active compounds read low 1.02 | S. cerevisiae deletion strains, locus YPL240C, strain hsp82, active compounds read low 1.01 | S. cerevisiae deletion strains, locus YPL241C, strain CIN2, active compounds read low 1.02 | S. cerevisiae deletion strains, locus YPL256C, strain CLN2, active compounds read low 0.966 | S. cerevisiae deletion strains, locus YPR119W, strain clb2, active compounds read low 0.992 | S. cerevisiae deletion strains, locus YPR141C, strain kar3, active compounds read low 0.987 | S. cerevisiae deletion strains, locus YPR163C, strain tif3, active compounds read low 0.993 | S. cerevisiae deletion strains, locus YPR167C, strain met16, active compounds read low 1.01 | S. cerevisiae deletion strains, strain wtn01, active compounds read low 1 | S. cerevisiae strains, strain wild type, active compounds read low 1.02
